Among the test systems are NCI-H23 lung; NCI-H226 lung; NCI-H322M lung; HOP-62 NSCLC; HOP-92 NSCLC; NCI-H522 lung; A549/ATCC NSCLC; 786-0 renal; COLO 205 colon; NCI-H460 lung.
Test in all cases: NCI-60 one-dose screen, 48 h (100 = growth as untreated, 0 = no growth, -100 = all killed)
What all share (settings): 10 µM unless noted

Each structure is given as a SMILES string. Compounds without any hit were thinned out: in the full panel of roughly 83,000, 20% have a hit.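 The endpoint reported here, percent growth, reads 100 for growth as untreated, 0 for no net growth and -100 for all cells dead.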 Unmarked numbers belong to inactive results. The source made the active and inactive calls. How the source made its calls: active means growth percent below 10; inactive means the rest.

Turning to `CC(=O)OC[C@]12CC[C@@H](C(=O)CBr)[C@@H]1[C@H]1CC[C@@H]3[C@@]4(C)CCCNC(C)(C)[C@@H]4CC[C@@]3(C)[C@]1(C)CC2`, the growth in the test on NCI-H23 lung was -64.3% [100 µM] (active); in the test with NCI-H226 lung, -20.3% [100 µM] (active); with NCI-H322M lung it was -100% [100 µM] (active); in the test on HOP-62 NSCLC, -86.8% [100 µM] (active); in the test on HOP-92 NSCLC, -76.7% [100 µM] (active); in the test with NCI-H522 lung, -81.4% [100 µM] (active). The growth in the test with A549/ATCC NSCLC was -69.7% [100 µM] (active); in the test on 786-0 renal, -74.3% [100 µM] (active); in the test with COLO 205 colon, -59.3% [100 µM] (active).

As to `O=C(Nc1ccc(CN2CCOCC2)c(C(F)(F)F)c1)c1nc2ccc3[nH]ncc3c2c2c1CCCC2`, the growth in the test with NCI-H23 lung was 93.2%; in the test on NCI-H226 lung, 91.2%; in the test on NCI-H322M lung it was 102%; in the test with HOP-62 NSCLC it was 78.8%; in the test with HOP-92 NSCLC it was 99.2%; in the test with NCI-H522 lung it was 87.3%. Further, the growth in the test with A549/ATCC NSCLC is 63.3%; in the test on 786-0 renal it was 101%; in the test on COLO 205 colon, 83.4%.

As for `Cc1cnc(N)nc1OCC(C)(C)CNC(=O)c1cccc(-c2ccc(S(=O)(=O)Nc3ccc4c(c3)N(C(=O)C3CC3)CCC4)cc2)c1`, the growth in the test on NCI-H23 lung is 48.6%; in the test on NCI-H226 lung it was 59.3%; in the test with NCI-H322M lung it was 84.2%; with HOP-62 NSCLC, 59.7%; with HOP-92 NSCLC, 53.5%; in the test on NCI-H522 lung it was 65.4%. For the same compound, the growth is 49.9% in the test with A549/ATCC NSCLC, 90.6% with 786-0 renal and 55.5% in the test with COLO 205 colon.

Turning to `NC(=O)c1cccc(-c2ccc(S(=O)(=O)Nc3ccc4c(c3)N(C(=O)C3CC3)CCC4)cc2)c1`, the growth is 48% with NCI-H23 lung; 63.7% in the test with NCI-H226 lung; 70% with NCI-H322M lung; 38.4% in the test on HOP-62 NSCLC; 33.7% in the test with HOP-92 NSCLC; 7.75% (active) in the test with NCI-H522 lung. In addition, the growth in the test on A549/ATCC NSCLC was 50.8%; with 786-0 renal, 100%; in the test with COLO 205 colon it was 43.6%.

`CC1(C)C(=O)/C(=C\c2ccco2)C[C@]2(C)[C@H]3CC=C4[C@@H]5C[C@](C)(C(=O)O)CC[C@]5(C)CC[C@@]4(C)[C@]3(C)CC[C@@H]12`: the growth in the test with NCI-H23 lung was -64% [100 µM] (active); in the test on NCI-H226 lung it was -29.3% [100 µM] (active); with NCI-H322M lung it was -91.9% [100 µM] (active); with HOP-62 NSCLC it was -67.7% [100 µM] (active); with HOP-92 NSCLC, -82.8% [100 µM] (active); with NCI-H522 lung, -64.4% [100 µM] (active). For the same compound, the growth in the test on A549/ATCC NSCLC is -67.6% [100 µM] (active); in the test on 786-0 renal, -53.6% [100 µM] (active); with COLO 205 colon it was -62.2% [100 µM] (active).

As to `Cn1ncc2c(Nc3ccc(O)cc3)nc(Cl)nc21`, the growth in the test on NCI-H23 lung is 107%; in the test on NCI-H226 lung, 91.2%; in the test on NCI-H322M lung it was 96.6%; in the test on HOP-62 NSCLC, 95.8%; with HOP-92 NSCLC it was 104%; in the test on NCI-H522 lung it was 88%. For the same compound, the growth was 96% with A549/ATCC NSCLC, 111% with 786-0 renal and 108% with COLO 205 colon.

With `C=CCc1nc2ccccc2s1`, the growth in the test on NCI-H23 lung is 95.7%; with NCI-H226 lung it was 101%; in the test with NCI-H322M lung, 106%; in the test on HOP-62 NSCLC it was 100%; with HOP-92 NSCLC, 98.6%; in the test on NCI-H522 lung it was 86.6%. The growth in the test on A549/ATCC NSCLC was 103%; in the test on 786-0 renal, 108%; in the test on COLO 205 colon, 113%.

As to `CCOc1ccc2sc(NS(=O)(=O)c3ccc(N)cc3)nc2c1`, the growth was 104% with NCI-H23 lung; 94.7% in the test with NCI-H226 lung; 109% in the test on NCI-H322M lung; 100% with HOP-62 NSCLC; 94% with HOP-92 NSCLC; 115% in the test on NCI-H522 lung. The growth with A549/ATCC NSCLC was 112%; with 786-0 renal, 115%; in the test on COLO 205 colon it was 103%.

Turning to `COc1cc(OC)c(/C=C/C(=O)c2c(N)cc(OC)cc2OC)c(OC)c1`, the growth in the test with NCI-H23 lung is 8.81% (active); in the test on NCI-H226 lung it was 75%; in the test with NCI-H322M lung it was 54.4%; with HOP-62 NSCLC it was 43.6%; in the test with HOP-92 NSCLC, 26.6%; with NCI-H522 lung it was -11.8% (active). The growth in the test on A549/ATCC NSCLC was 27.4%; in the test with 786-0 renal it was 35.2%; with COLO 205 colon, -24.4% (active).

On to `COc1cc(NCc2ccccc2O)c2ncccc2c1`, for which the growth was 97.7% in the test on NCI-H23 lung; 104% in the test on NCI-H226 lung; 90.7% with NCI-H322M lung; 83.5% in the test on HOP-62 NSCLC; 81.1% in the test on HOP-92 NSCLC; 88.3% in the test on NCI-H522 lung. For the same compound, the growth in the test with A549/ATCC NSCLC is 110%; in the test on 786-0 renal it was 69.5%; in the test with COLO 205 colon, 96.9%.

For `Cc1cc(N2CCCCCC2)nc(N2CCN(CC(=O)Nc3ccc4c(ccn4Cc4ccccc4)c3)CC2)n1`, the growth was 48.3% in the test on NCI-H23 lung; 53.5% with NCI-H226 lung; 80.7% in the test on NCI-H322M lung; 54.1% in the test with HOP-62 NSCLC; 8.3% (active) with HOP-92 NSCLC; 55% in the test with NCI-H522 lung. Also, the results for the growth in the test with A549/ATCC NSCLC, in the test with 786-0 renal and with COLO 205 colon were 46.8%, 39% and 31.2%, respectively.

For `COc1ccc2c(c1)C(C)Cc1c(ncnc1-n1cnc3ccccc31)N2C` (configuration not stated), the growth in the test on NCI-H23 lung is 32.3%; in the test with NCI-H226 lung, 41.5%; in the test with NCI-H322M lung, 54.9%; in the test on NCI-H460 lung, 11.8%; in the test with HOP-92 NSCLC, 45.1%; with A549/ATCC NSCLC, 21.4%. For the same compound, the growth in the test on 786-0 renal is 29%; in the test on COLO 205 colon, -28.7% (active).

For `CCOC(=O)CCC[P+](c1ccccc1)(c1ccccc1)c1ccccc1`, the growth with NCI-H23 lung is 87.9%; with NCI-H226 lung it was 108%; with NCI-H322M lung, 96.4%; in the test on NCI-H460 lung, 82.2%; with HOP-92 NSCLC it was 71.4%; with NCI-H522 lung, 63.1%. In addition, the growth in the test with A549/ATCC NSCLC is 90.7%; with 786-0 renal, 101%; in the test with COLO 205 colon, 71.6%.

For the compound `Cn1cc(-c2nnc(-c3cn(C)c4ncc(Br)cc34)o2)c2ccccc21`, the growth was 90.4% with NCI-H23 lung; 93% in the test with NCI-H226 lung; 97.7% in the test with NCI-H322M lung; 98.2% with NCI-H460 lung; 77.1% in the test on HOP-92 NSCLC; 57.3% in the test on NCI-H522 lung. The growth with A549/ATCC NSCLC was 87.4%; with 786-0 renal, 105%; with COLO 205 colon it was 76%.

Consider `C[C@@H]1C[C@H]2C(=O)O[C@@H](C)[C@H](NC(=O)[C@H](Cc3cc(F)cc(F)c3)NC(=O)Nc3ccc(C4CC4)cc3F)C(=O)N3CCC[C@H]3C(=O)N3CCCC[C@H]3C(=O)N[C@@H](C)C(=O)N2C1`, for which the growth was 28.7% with NCI-H23 lung; 19.8% in the test with NCI-H226 lung; 45.4% with NCI-H322M lung; 3.54% (active) in the test with HOP-92 NSCLC; 19.4% in the test with NCI-H522 lung; 18.3% in the test with A549/ATCC NSCLC. The figures for the growth with 786-0 renal and with COLO 205 colon were 20% and -33.2% (active), respectively.

As for `ClC1=C(Cl)C(Cl)=C(Cl)C1=Cc1ccccc1`, the growth in the test on NCI-H23 lung is -58.6% (active); in the test on NCI-H226 lung, -73% (active); in the test on NCI-H322M lung it was -13.2% (active); in the test on NCI-H460 lung it was -52.6% (active); in the test with HOP-92 NSCLC, -49.1% (active); with NCI-H522 lung, -51.1% (active). In addition, the growth in the test on A549/ATCC NSCLC was -0.255% (active); in the test on 786-0 renal, -90.3% (active); with COLO 205 colon, -55.6% (active).

As for `C=C(C)[C@@H]1CC[C@]2(C)[C@H](CC=C3[C@@H]4[C@@H](C)[C@H](C)CC[C@]4(C(N)=O)CC[C@]32C)[C@@]1(C)CCC#N`, the growth with NCI-H23 lung was 6.47% [100 µM] (active); with NCI-H226 lung, -22.2% [100 µM] (active); in the test with NCI-H322M lung, 0.378% [100 µM] (active); with HOP-92 NSCLC, -37.7% [100 µM] (active); in the test on NCI-H522 lung, -6.12% [100 µM] (active); in the test on A549/ATCC NSCLC, 9.82% [100 µM] (active). Also, the growth in the test on 786-0 renal was -36.5% [100 µM] (active); in the test with COLO 205 colon, -78.9% [100 µM] (active).

Take `CCCCCCCCCN(CCCCCCCCC)C(C)C(=O)c1ccc2cc(Br)c3ccccc3c2c1` (configuration not stated): the growth is 102% with NCI-H226 lung; 116% in the test on NCI-H322M lung; 95.6% in the test with HOP-62 NSCLC; 110% with NCI-H460 lung; 72.8% with HOP-92 NSCLC; 96.5% in the test on NCI-H522 lung. The growth with A549/ATCC NSCLC was 86.1%; with 786-0 renal, 90.4%; in the test on COLO 205 colon, 81.9%.

For `O=C1NC(=O)c2cc([N+](=O)[O-])cc3cccc1c23`, the growth was 97.6% in the test with NCI-H23 lung; 106% with NCI-H226 lung; 89% in the test on NCI-H322M lung; 98.5% in the test with NCI-H460 lung; 80.2% in the test with HOP-92 NSCLC; 77.5% with NCI-H522 lung. For the same compound, the growth in the test on A549/ATCC NSCLC is 89.7%; with 786-0 renal, 98.6%; in the test with COLO 205 colon it was 105%.

Take `CCOC(=O)C(=Cc1ccccc1[N+](=O)[O-])C(=O)OCC`: the growth in the test with NCI-H23 lung is 14.4%; in the test with NCI-H226 lung, 42.3%; in the test on NCI-H322M lung, 89.2%; in the test with NCI-H460 lung, 49.5%; in the test on HOP-92 NSCLC, 9.84% (active); in the test on NCI-H522 lung, -1.64% (active). Besides, the results for the growth in the test on A549/ATCC NSCLC, in the test on 786-0 renal and in the test on COLO 205 colon were 53.6%, 28.2% and -42.2% (active), respectively.
